# Most compounds without a hit are left out; they make up all but 7.3% or so of the library.
# FLuc counter – firefly luciferase modulation, counter-screen for miR-21 project | P08659 | hit rate 6.9% among 360,000 | Potency, µM (series often up to 57.5 µM), for inactives: at the top dose activity change, negative = inhibition, most hits filed as inhibitors | purified FLuc, Km substrates, luminescence inhibition;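 also: plate controls were vehicle for no effect and reference inhibitor for full effect; nearly all actives have a fitted effect of over 55% in size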
# Target sequence (P08659 whole entry, looked up): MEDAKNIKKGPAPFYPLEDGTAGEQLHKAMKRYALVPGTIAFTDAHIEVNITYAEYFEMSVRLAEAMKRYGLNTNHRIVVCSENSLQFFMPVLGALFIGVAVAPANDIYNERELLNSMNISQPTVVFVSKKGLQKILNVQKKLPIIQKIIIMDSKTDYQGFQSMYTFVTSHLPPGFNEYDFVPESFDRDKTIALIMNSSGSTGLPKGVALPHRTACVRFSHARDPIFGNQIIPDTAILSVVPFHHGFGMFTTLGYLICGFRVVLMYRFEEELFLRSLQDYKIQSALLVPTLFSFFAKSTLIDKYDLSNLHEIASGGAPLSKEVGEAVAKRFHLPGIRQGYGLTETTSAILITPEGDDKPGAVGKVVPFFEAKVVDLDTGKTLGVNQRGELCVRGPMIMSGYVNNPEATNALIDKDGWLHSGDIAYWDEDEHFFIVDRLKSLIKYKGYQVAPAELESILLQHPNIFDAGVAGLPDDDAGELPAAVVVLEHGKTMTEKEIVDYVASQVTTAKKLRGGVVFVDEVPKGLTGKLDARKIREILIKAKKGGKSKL
#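 Biochemical qHTS of compounds, final roughly 60 µM downward over six points, against 10 nM purified firefly luciferase using Km concentrations of substrates (10 uM D-luciferin, 10 uM ATP) in Tris acetate pH 7.5 buffer; luminescence output.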
# Rab9 promoter act – activates the Rab9 promoter; hit rate 2.8% among 320,000; Potency, µM (titrated, usually from 9.22 µM), inactives show at the top dose activation, negative = inhibition, actives largely listed as activators; Huh7 Rab9 promoter-luciferase reporter, luminescence, 24 h; AID 485297; also: % of control where 0% means no effect; nearly all actives have a fitted effect of over 60% in size
#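 Promoter activation is measured as luciferase luminescence in Huh7 cells stably transfected with a Rab9 promoter–luciferase construct, following 24 h compound exposure at 37 °C and 10 min reagent incubation at ambient temperature.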
# SMN2 splice up – increases expression of the SMN2 splice variant. hit rate 2.8% among 210,000. Potency, µM (top dose mostly 46.1 µM), for the others: at the highest dose activity change, positive = activation, usual class: activators. AID 1458. HEK293 SMN2-luciferase splicing reporter, luminescence, 30-36 h; also: % of control where 0% means no effect; nearly all actives have a fitted effect of over 55% in size
#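 HEK293 cells carry an SMN2 minigene-luciferase reporter in which exon 7 inclusion puts luciferase in frame. Cells were seeded at 2000 cells/well, attached for 10-12 hours, then exposed to compounds for 30-36 hours at 37C before ONE-Glo luminescence.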
# NPC1 prom act – activators of NPC1 promoter; hit rate 2.4% among 320,000; AID 485313; Huh7 NPC1 promoter luciferase reporter, 24 h; Potency, µM (top dose mostly 9.22 µM), for the others: top-dose activation, hits mostly activators; also: % of control where 0% means no effect; nearly all actives have a fitted effect of over 60% in size
#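 Quantitative HTS used a cell-based reporter: Huh7 cells stably bearing the NPC1 promoter upstream of luciferase were treated with compounds for 24 h, and promoter activation was read as luminescence.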
# p53 reactivator – mutant p53 re-activation in reporter cells | Potency, µM (doses to about 92.2 µM), for the others: at the top dose activity change, positive = activation, usual class: activators | hit rate 0.063% among 320,000 | H1299 p53-A138V BP100-luciferase reporter, luminescence, 24 h | AID 504706; also: % of control where 0% means no effect; nearly all actives have a fitted effect of over 45% in size
#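 H1299 (p53-null), stable ts p53-A138V + BP100-Luc; 1000 cells/well, Opti-MEM/10% FBS; cpd 4 pt, 1:5; 24 h, 37 deg C, 5% CO2; detection reagent 10 min RT; luminescence.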
# ELG1 genotoxic – genotoxicity induction in ELG1-luciferase HEK293T cells. HEK293T ELG1-luciferase reporter, luminescence, 16 h. Potency, µM (doses to about 46 µM), for inactives: top-dose activity change, positive = activation, most hits filed as activators. hit rate 1.3% among 330,000; also: % of control where 0% means no effect; nearly all actives have a fitted effect of over 60% in size
#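 ELG1-luciferase HEK293T cells, 2,000/well; compound pinned in; 16 hr, 37 °C, 5% CO2; ONE-Glo, 30 min RT; luminescence on CCD imager.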
# * marks the source's active call; other numbers are inactive results; ? = inconclusive; . = no result given; [ ] = remark or other dose. Calls follow the shape of the dose curve; as a rule, active = well fitted curve in the direction sought with a large enough effect; inconclusive = small, poorly fitted or top-dose-only effect, or another doubt; inactive = no such curve, though single readings can be large; an effect the other way counts as inactive or inconclusive. Potency is read from the fitted curve at half-maximal effect.
SMILES,FLuc counter,Rab9 promoter act,SMN2 splice up,NPC1 prom act,p53 reactivator,ELG1 genotoxic
CCc1ccc(NC(=O)N(Cc2cn(CC)c3ccccc23)C2CCCCC2)cc1,?,.,13µM*,.,.,.
O=C(Nc1ccc2c(c1)oc1ccccc12)C1CC1,5.4µM*,2.5µM*,?,4µM*,?,?
Cn1c(SCC(=O)Nc2ccc(N3CCOCC3)cc2)nnc1C1CC1,?,-4%,.,0%,2%,-1%
Cc1cccc(N(Cc2ccccc2)C(=O)CSC(C)C(=O)Nc2cc(C)on2)c1 (configuration not stated),4%,-8%,.,-2%,-1%,-1%
Cc1nc(S(=O)(=O)N2CCN(c3ccc(Cl)cc3)CC2)cn1C,-3%,.,.,.,.,.
COc1cccc(NC(=O)C(=O)NCCCN2CCCC2=O)c1,19µM*,28%,.,?,13%,?
CCOC(=O)C12CC1/C(=N/O)c1ccccc1O2 (configuration not stated),.,-2%[46.1 µM],-16%,-3%[46.1 µM],.,.
COc1cc(/C=C(\C#N)c2nnc(N3CCOCC3)n2-c2ccccc2)ccc1O,4%,-2%,.,0%,-9%,?
COC(=O)c1cc(/C=C/c2ccccc2)on1,?,-6%,4%,0%,-5%,0%
O=[N+]([O-])c1cccc(-n2nncc2-c2ccccc2)c1,-1%,7%,.,-1%,.,2%
CCOC(=O)C1CCCN(C(=S)Nc2ccc(Nc3ccccc3)cc2)C1 (configuration not stated),-7%,1.4µM*,11µM*,?,-3%,9%
CC(=O)Nc1ccc(C(=O)Nc2nc(-c3cccnc3)cs2)cc1,?,1%,?,-1%,1%,-2%
NNc1ccc(Cc2ccc(Cl)cc2Cl)nn1,-1%,5%,-74%,-1%,-1%,19%
Cc1ccc(NCCC(=O)c2cccs2)cc1C,3.4µM*,?,?,9%,7%,?
O=C(O)CN1C(=O)c2ccc(C(=O)c3ccccc3)cc2C1=O,0%,-7%,.,-1%,9%,0%
COc1ccc(/C=N/Nc2nc3ccccc3s2)cc1O,0.24µM*,?,17%,?,?,2.3µM*
CCOc1cc2sc(N3CCC(C(=O)Nc4ccc(C(C)C)cc4)CC3)nc2cc1Br,21µM*,.,14µM*,.,.,.
CCOC(=O)CNC(=O)c1ccc(OCC(F)(F)F)cc1,?,2µM*,13µM*,?,12%,11%
O=C(CCS(=O)(=O)c1ccccc1)Nc1nc2ccc(F)cc2s1,3%,-4%,.,4%,?,-2%
OCC(CO)(CBr)CBr,.,.,-9%,.,.,.
O=C(O)c1cccc(Nc2nc(-c3cc4ccccc4oc3=O)cs2)c1,6µM*,?,.,2.8µM*,?,?
CCOc1ccc(NC(=O)c2ccc3[nH]c(C)c(C)c3c2)cc1,13µM*,.,.,.,.,.
COc1ccc(Cc2nc(C(=O)NCc3ccccc3OC)cs2)cc1,-12%,-3%,-14%,-5%,16%,-2%
CC1=C(C(=O)Nc2ccccc2)C(CC(C)C)n2nc(SCc3ccccc3C)nc2N1 (configuration not stated),4%,.,0%,.,.,.
COc1cc(/C=N/Nc2ccc(C(=O)O)cc2)ccc1O,1.9µM*,?,?,?,-1%,?
COc1cccc(C(=O)Nc2ccccc2)c1,24µM*,?,?,?,?,?
COc1ccccc1C(=O)OC(C)CN1CCN(C)CC1 (configuration not stated),-1%,0%,.,-4%,0%,-6%
